# In all, about 300,000 compounds went through this assay and about 5,200 (1.7%) were called active.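 Rule for the calls: active = mean replicate activation of at least 50% with a set share of replicates each reaching 50%; inconclusive = only one of those two conditions met; inactive = mean below 50% and too few replicates reaching it.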 What follows is part of a selection rich in actives, with near analogues and random picks from the rest.
# Assay: HSF-1 activators, primary screen, NIH3T3-HGL cells, MG132 stress, luminescence, single point (AID 504408);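 note: 0% = median of the neutral control wells and 100% = twice that signal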
# Conditions: NIH3T3-HGL HSF-1 luciferase reporter, MG132, 8 h; at 9 µM; stronger effect = higher value; 100% = twice DMSO control signal
row,SMILES,activation
1,CCC(C)NC(=O)C1c2ccccc2C(=O)N1Cc1ccccc1 (stereo not drawn),16.4% (inactive)
2,Cc1cc(OCC(=O)N(C)c2c(N)n(Cc3ccccc3)c(=O)[nH]c2=O)c(C(C)C)cc1Cl,-0.115% (inactive)
3,CCN(CC(=O)Nc1c(F)cccc1F)C(=O)c1ccc(-c2ccccc2)cc1,0.0275% (inactive)
4,COC(=O)CN1C(=S)N(c2ccccc2)C(=O)C1CC(=O)Nc1ccc(Cl)cc1 (stereo not drawn),4.42% (inactive)
5,C1=C(CCNc2ncnc3c2cnn3-c2ccccc2)CCCC1,61.4% (active)
6,O=C(NCc1ccco1)c1sc2cccc(F)c2c1Cl,27.8% (inactive)
7,CCOc1ccc(S(=O)(=O)Nc2cccc(C(=O)NCC3(N4CCCCC4)CCCCC3)c2)cc1,-4.45% (inactive)
8,COc1cc(/C=N/O)ccc1OCc1ccc([N+](=O)[O-])cc1,118% (active)
9,O=C(CSc1ccc(-c2ccc(-n3cccn3)cc2)nn1)Nc1ccc([N+](=O)[O-])cc1,8.59% (inactive)
10,Cc1ccc2nc(-c3ccc(SCC(=O)Nc4cc(C)on4)nc3)[nH]c2c1,55.5% (active)
11,CCN1CCN(C(c2cccnc2)c2cc(Cl)c3cccnc3c2O)CC1 (stereo not drawn),-83.7% (inactive)
12,CCCN(CC(=O)Nc1ccccc1OC)C(=O)CCC(=O)c1ccc(F)cc1,-3.54% (inactive)
13,COc1cc(/C=C(\C#N)c2nc3ccccc3[nH]2)ccc1O,20.9% (inactive)
14,Cc1ccc(/C=C/C(=O)Nc2cc(S(=O)(=O)N3CCCCCC3)ccc2OCC(F)(F)F)o1,2.76% (inactive)
15,COc1ccc(/C=N/NC(=O)c2cccc(C(F)(F)F)c2)cc1,0.104% (inactive)
16,O=C(Nc1ccc(Cl)cn1)Nc1cccs1,69.7% (active)
17,Cc1ccc(NC(=S)NC(=O)/C=C/c2ccc(Cl)cc2)cc1,8.91% (inactive)
18,Cc1ccn2c(=O)nc(SCC(=O)NCc3ccc4c(c3)OCO4)nc2c1,-9.78% (inactive)
19,CCCCn1c(N)c(N(CC(C)C)C(=O)c2ccc(-n3c(C)ccc3C)cc2)c(=O)[nH]c1=O,4.3% (inactive)
20,Cc1cccc(-c2noc(-c3ccc(F)cc3)n2)c1,55% (active)

row,SMILES,activation
1,CN(C)CCn1c2c(c(SCC(=O)NCc3ccccc3)nc1=O)CCC2,4.29% (inactive)
2,O=C(O)C1C2C=CC(C2)C1C(=O)NCc1ccccc1 (stereo not drawn),-13% (inactive)
3,Nc1cc(N)nc(SCc2ccc(Cl)cc2)n1,-15.7% (inactive)
4,COc1ccc(NC(=O)CCC(=O)N2CCN(S(=O)(=O)c3ccc(C)cc3)CC2)c(OC)c1,-9.72% (inactive)
5,Cc1cc(C(=O)N/N=C\C(Br)=C\c2ccccc2)c(C)o1,112% (active)
6,O=C(CSc1nnc(-c2ccccc2O)o1)NC1CCCCC1,-7.41% (inactive)
7,Cc1n[nH]c(=O)c2c(NC(=O)CSc3ccccc3F)oc(C)c12,6.59% (inactive)
8,CSc1ccc(S(=O)(=O)NCC(=O)OCC(=O)NC2(C#N)CCCCC2)cc1[N+](=O)[O-],1.77% (inactive)
9,Cc1cc(C)c2c(NC(=O)C3CC3)nn(C)c2n1,56.3% (active)
10,Cc1noc(NS(=O)(=O)c2ccc(N/C=C/C(=O)c3ccccc3)cc2)c1C,-20.4% (inactive)
11,CCOC(=O)c1cnc(-c2ccccc2)nc1Oc1ccc(C)cc1,88.3% (active)
12,Cc1ccc(CSCC(=O)N(C)CC(=O)Nc2ccc(C)cc2)cc1,-77.8% (inactive)
13,Cc1nn(-c2ccccc2)c(Cl)c1C(=O)Nc1ccccc1,-8.73% (inactive)
14,O=C(NCCSc1ncc(-c2ccccc2)[nH]1)c1ccco1,10.6% (inactive)
15,O=C(NC1CCCCC1)c1cc(C2CC2)on1,24.7% (inactive)
16,COc1ccc(/C=C(\C#N)C(=O)OCC(=O)N(C)C2CCS(=O)(=O)C2)cc1 (stereo not drawn),-4.8% (inactive)
17,CCOC(=O)c1c(-c2ccc(C)cc2)csc1/N=C(\C)C1=C(O)c2ccccc2C1=O,9.57% (inactive)
18,CCOc1ccc(NC(=O)CN(C)C(=O)COc2cccc(CC)c2)cc1OCC,-14.1% (inactive)
19,CN1C(C(=O)NCc2ccco2)CC2Cn3c(nc4ccccc43)C21 (stereo not drawn),-8.57% (inactive)
20,O=C(NNC(=O)c1ccco1)Nc1ccccc1,12.4% (inactive)

row,SMILES,activation
1,COc1ccc(CC(=O)OC(C)C(=O)Nc2ccc(S(N)(=O)=O)cc2)cc1 (stereo not drawn),-0.48% (inactive)
2,CN(C)CCn1c2c(c(SCC(=O)Nc3ccccc3C(F)(F)F)nc1=O)CCCC2,-8.06% (inactive)
3,O=C(OCc1ccc(-c2ccccc2)cc1)c1cccc(O)c1,6.99% (inactive)
4,COc1ccc(S(=O)(=O)NCCCc2ccccc2)cc1,-30.2% (inactive)
5,COc1cccc(/C=C/C(=O)OCC(=O)N2CCCc3ccccc32)c1,-15.2% (inactive)
6,O=C(NCCNc1ccccc1[N+](=O)[O-])c1ccccc1F,55.9% (active)
7,CC1CCN(C(=O)COC(=O)c2cc(S(=O)(=O)N3CCOCC3)ccc2Cl)CC1,-3.43% (inactive)
8,CCOC(=O)COc1ccc([N+](=O)[O-])cc1,9.19% (inactive)
9,Cc1ccc(N2CC(C(=O)N3CCC4(CC3)CC(=O)c3ccccc3O4)CC2=O)cc1C (stereo not drawn),-2.34% (inactive)
10,Oc1ccccc1CNc1ncc(Br)cc1Br,114% (active)
11,Cc1ccc(C)c(-c2nnc(NC(=O)CS(=O)(=O)c3ccccc3)o2)c1,-10.1% (inactive)
12,COc1ccccc1C(=O)Nc1cccc(C(=O)N2CCOCC2)c1,8.16% (inactive)
13,Cc1ccc(C(=O)Nc2ccc(C)c(S(=O)(=O)N(C)C)c2)s1,78.5% (active)
14,Cc1nn(-c2ccccc2)c(Cl)c1/C=N/NC(=O)c1nn(C)cc1[N+](=O)[O-],125% (active)
15,CCN1C(=O)[C@@H]2[C@@H](c3ccc(-c4cccc(Cl)c4)cc3)N3CCC[C@@]3(C(=O)OC)[C@@H]2C1=O,15% (inactive)
16,CN(CC(=O)NCc1cccnc1)S(=O)(=O)c1cc(Cl)ccc1Cl,1.99% (inactive)
17,O=C1/C(=C\c2ccc(O)cc2)CCC1CNc1ccc(Cl)cc1 (stereo not drawn),-5.88% (inactive)
18,Cc1cccc(OC(=O)c2sc3ncn(C)c(=O)c3c2C)c1,17.3% (inactive)
